High-throughput results as filed in PubChem BioAssay.
Shown are actives, neighbours in structure and some others; about 8.9% of the full set was active somewhere.
HPGD inh: inhibitors of human 15-hydroxyprostaglandin dehydrogenase (HPGD); P15428; purified HPGD, NADH fluorescence kinetic, PGE2 substrate; Potency, µM, for inactives: top-dose activity change, negative = inhibition, usual class: inhibitors; 150,000 compounds, 4.3% hits; AID 894; active = well fitted inhibition curve with a large enough effect, not every such curve was filed as active; inconclusive = small, poorly fitted or top-dose-only effect, or another doubt; inactive = no such curve, though single readings can be large or run the other way; also: potency is read from the fitted curve at half-maximal effect
Target sequence (P15428 whole entry, looked up): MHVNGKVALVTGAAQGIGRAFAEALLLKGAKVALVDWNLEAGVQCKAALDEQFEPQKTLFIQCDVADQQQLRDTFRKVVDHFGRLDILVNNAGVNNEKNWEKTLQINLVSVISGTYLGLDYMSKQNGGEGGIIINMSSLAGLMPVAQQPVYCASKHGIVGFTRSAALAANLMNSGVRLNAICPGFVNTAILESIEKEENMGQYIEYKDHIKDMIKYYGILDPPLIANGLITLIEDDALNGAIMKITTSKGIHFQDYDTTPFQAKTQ
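NADH formation kinetics: reaction with 30 uM PGE2 and 1 mM NAD+ (final), 20 nM enzyme, Tris-HCl pH 8 with Tween 20, after 15 min compound preincubation at room temperature. Fluorescence change, last versus first of five reads.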
NPSR antagonist: neuropeptide S receptor (human) antagonism, cAMP; CHO-NPSR cells, cAMP TR-FRET, antagonist mode; Q6W5P4; AID 1461; 220,000 compounds, 1% hits; Potency, µM (top dose mostly 38.3 µM), for inactives: top-dose activity change, negative = inhibition, hits mostly inhibitors; also: potency is read from the fitted curve at half-maximal effect; nearly all actives have a fitted effect of over 50% in size
Target sequence (Q6W5P4 whole entry, looked up): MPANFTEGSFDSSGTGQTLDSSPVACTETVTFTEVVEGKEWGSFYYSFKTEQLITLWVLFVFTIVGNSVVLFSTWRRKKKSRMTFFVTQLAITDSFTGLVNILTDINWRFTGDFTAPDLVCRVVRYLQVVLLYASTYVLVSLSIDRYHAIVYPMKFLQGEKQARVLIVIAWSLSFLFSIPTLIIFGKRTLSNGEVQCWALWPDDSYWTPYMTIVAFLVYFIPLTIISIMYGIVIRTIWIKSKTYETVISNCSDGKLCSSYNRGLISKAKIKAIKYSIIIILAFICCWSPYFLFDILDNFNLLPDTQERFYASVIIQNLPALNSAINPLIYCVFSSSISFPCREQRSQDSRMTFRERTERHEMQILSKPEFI
ALDH1A1 inh: ALDH1A1 (human) enzyme inhibition. 220,000 compounds, 7.3% hits. Purified ALDH1A1, NADH fluorescence, propionaldehyde substrate. P00352. Potency, µM (highest dose often 75.3 µM), inactives show at the highest dose activity, negative = inhibition, usual class: inhibitors; active = well fitted inhibition curve with a large enough effect, not every such curve was filed as active; inconclusive = small, poorly fitted or top-dose-only effect, or another doubt; inactive = no such curve, though single readings can be large or run the other way;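 also: potency is read from the fitted curve at half-maximal effect; plate controls were no enzyme wells and a reference inhibitor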
IMPase Li inh: cell-permeable IMPase inhibitors with lithium potentiation | CHO-M1 cells, IP1 TR-FRET (IP-One), carbachol + lithium | 210,000 compounds, 0.35% hits | Potency, µM (top dose mostly 59.4 µM), inactives show at the top dose activity, negative = IMPase inhibition, hits mostly inhibitors;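 also: IP1 builds up when IMPase is blocked and the TR-FRET signal falls; potency is read from the fitted curve at half-maximal effect; plate controls were basal vehicle for no effect and high inhibitor control for full effect; nearly all actives have a fitted effect of over 50% in size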
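CHO cells stably expressing M1 receptor (2000/well) were cultured 16–30 h, then exposed to compounds with a small lithium addition for 30 min at 37C. IP1 was measured by TR-FRET competition; AC50 from Hill fits.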
ALOX12 inhib: 12-hLO (ALOX12) enzyme inhibition. P18054. purified 12-hLO, xylenol orange hydroperoxide absorbance. Potency, µM (highest dose often 57.1 µM), for inactives: at the highest dose activity change, negative = inhibition, usual class: inhibitors. 150,000 compounds, 0.12% hits. AID 1452; also: potency is read from the fitted curve at half-maximal effect; nearly all actives have a fitted effect of over 55% in size
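Hydroperoxide output read as Fe(III)-xylenol orange absorbance, 573-to-405 nm ratio, after 30 min reaction with 40 uM arachidonic acid. Enzyme: 150 nM purified human 12hLO, 15 min compound preincubation; 25 mM Hepes pH 7.0, room temperature.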
IMPase cell inh: membrane-permeable compound that blocks inositol monophosphatase. P97697. CHO-M1 cells, IP1 accumulation, HTRF TR-FRET ratio. inhibition (IP1 accumulation), % at 46.1 µM. 120,000 tested, under 10 active. AID 901; active = well fitted curve in the direction sought with a large enough effect in the signal ratio, not every such curve was filed as active; inconclusive = small, poorly fitted or top-dose-only effect, or a change in a side signal; inactive = no such curve, though single readings can be large or run the other way; the % refers to the signal ratio;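 also: cells stimulated with carbachol in lithium chloride buffer; plate controls were DMSO basal wells for no effect and reference inhibitor wells for full effect; higher means more IMPase inhibition seen as more IP1 and lower FRET ratio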
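Elevated IP1 in lysates lowers TR-FRET signal (665/620 ratio and 620 channel reported). Cells were CHO-M1, given carbachol (50 uM as added) plus 50mM LiCl, pH 7.4, 30 min, 37C; compounds titrated up to 46 uM; AC50 by Hill equation.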
Starred values were filed as active, the others as inactive; i = inactive; ? = inconclusive; . = no result given; ! = a repeat was not active; [ ] = remark or other dose. Unless noted, calls follow the shape of the dose curve; as a rule, active = well fitted curve in the direction sought with a large enough effect; inconclusive = small, poorly fitted or top-dose-only effect, or another doubt; inactive = no such curve, though single readings can be large; an effect the other way counts as inactive or inconclusive. Unless noted, % is scaled to controls: 0 for no effect and ±100 for the full control effect.

SMILES	HPGD inh	NPSR antagonist	ALDH1A1 inh	IMPase Li inh	ALOX12 inhib	IMPase cell inh
O=C(CSc1cccs1)Nc1ccc2ccccc2c1	28µM*	7%[46.1 µM]	?	26%[38.3 µM]	2%	10
CC(C)(C)c1ccc(O)c(O)c1	10µM*	.	0.89µM*	-10%	-14%	.
COc1ccc(-c2cc(=O)c3c(O)c(OC)c(O)cc3o2)cc1	.	42%	-10%	4%	.	.
O=C1N/C(=C/c2cccn2-c2ccccc2)C(=O)N1Cc1ccc(F)cc1	-3%	25%	?	1%	-2%	.
CC(C)Oc1cccc(-n2c(CCc3c[nH]c4ccc(Br)cc34)nc3ccccc3c2=O)c1	-18%	.	-3%	10%	-5%	0
COn1c(SC(C)C)nc2ccccc2c1=O	-13%	-9%[46.1 µM]	3%	-2%[38.3 µM]	3%	1
O=C(COC(=O)c1ccc(Br)o1)Nc1nc2c(F)c(F)c(F)cc2s1	.	-6%	22µM*	.	.	.
CCOC(=O)N1CCN(C(=O)C2CCN(C(=O)c3cc4sccc4n3CC)CC2)CC1	-5%	7%	-5%	2%	3%	?
O=C1N=C(N2CCCCC2)S/C1=C/C1=Cc2ccccc2OC1	.	-39%	28µM*	11%	.	.
COC(=O)c1ccccc1NC(=O)CCS(=O)(=O)c1ccc(Br)cc1	.	-9%	?	12%	.	.
C=CCN(C(=O)CSC1=NC(=O)CN1C(C)=O)c1nc(C)c(-c2ccccc2)s1	.	?	6.3µM*	18%	.	.
COc1ccc(C(CCNCc2ccccc2)c2ccc(F)cc2)cc1 (configuration not stated)	-11%	-44%	7%	7%	-9%	11
N#Cc1c(N)nc2c(c1N)CC(CO)O2 (configuration not stated)	-1%	-14%[46.1 µM]	0%	12%[38.3 µM]	0%	-3
CC(C)n1cnc2cc(NCc3ccccn3)ccc21	-19%	?	?	33%[38.3 µM]	4%	?
N#CC1=C(SCC(=O)Nc2ccccc2)NC(=O)CC1c1ccc(O)cc1 (configuration not stated)	-2%	-9%[46.1 µM]	?	4%[38.3 µM]	12%	-8
CCc1n[nH]c(=S)n1/N=C/c1ccccc1OCc1ccc(Cl)cc1	.	8%	7%	3%	.	.
O=C(O)c1ccc2c(c1)C(=O)N(CCC1=CCCCC1)C2=O	-18%	-15%[46.1 µM]	-10%	7%[38.3 µM]	-2%	7
CC(=O)Nc1ccc(S(=O)(=O)N(Cc2ccco2)CC2CCCO2)cc1 (configuration not stated)	-24%	-18%[46.1 µM]	13µM*	28%[38.3 µM]	2%	4
COC(=O)c1ccc(NC(=O)CN(C)Cc2cccc(F)c2)cc1	.	0%	-9%	2%	.	.
CCCOc1ccc(C(=O)CCN2CCCCC2)cc1	-21%	9%[46.1 µM]	0.056µM*	0%[38.3 µM]	-1%	11
CCCOc1ccc(C2c3c(oc4ccccc4c3=O)C(=O)N2CCCN2CCOCC2)cc1 (configuration not stated)	-26%	?	8.9µM*	24%[38.3 µM]	-12%	13
Cc1ccc(S(=O)(=O)NCCC(=O)NCc2ccc3c(c2)OCO3)cc1C	-3%	-5%[46.1 µM]	7.9µM*	?	0%	-2
O=C(COC(=O)c1ccccc1C(=O)N1CCN(c2ccccc2)CC1)Nc1ccc(F)cc1	-3%	-27%[46.1 µM]	16%	12%[38.3 µM]	-5%	10
COc1ccc(-c2c3c([nH]c(=S)c2C#N)CCC3)cc1	10µM*	1µM*	14µM*	7.9µM*	-10%	?
CCOC(=O)c1ccc(N=c2scc(C)n2CC)cc1	.	-25%	?	31%	.	.
SMILES	HPGD inh	NPSR antagonist	ALDH1A1 inh	IMPase Li inh	ALOX12 inhib	IMPase cell inh
COc1cc(OC)nc(-n2ncc(Br)c(Br)c2=O)n1	-1%	6.3µM*	10µM*	-18%	3%	.
Nc1cc(C(F)(F)F)cc([N+](=O)[O-])c1N	.	0%	?	9%	.	.
O=C(CNC(=O)c1ccc(Oc2ccccc2)cc1)OCc1ccc(Br)cc1	-9%	-3%	1%	9%	6%	.
COc1ccccc1C(=O)/C=C/c1ccc(N2CCCCC2)c([N+](=O)[O-])c1	-11%	?	6.3µM*	4%	-5%	6
Clc1ccc(-c2csc(N3CCc4ccccc4C3)n2)cc1	.	-10%[46.1 µM]	5%	.	-12%	0
CCN1C(=O)c2cccc3c(NC(=O)C4CCCCC4)ccc1c23	.	-23%[46.1 µM]	4µM*	.	-2%	27
O=C(NCc1ccccc1)c1cc(-c2ccncc2)nc2ccc(S(=O)(=O)N3CCOCC3)cc12	-22%	-3%	0.79µM*	-4%	1%	.
Oc1[nH]c(=S)sc1C=C1N=c2ccccc2=N1	.	?	6%	.	.	.
COc1ccc(CNC(=S)NCc2ccc(OC(C)C)cc2)cc1	-1%	6%	14µM*	0%	-25%	.
O=[N+]([O-])c1ccc(-c2csc(N/N=C/c3cccnc3)n2)cc1	.	3%	-7%	0%	.	.
COc1ccc(C(C(=O)NC2CCCC2)N(CCN2CCOCC2)C(=O)c2ccc(OC)c(OC)c2)cc1 (configuration not stated)	-1%	1%[46.1 µM]	5%	24%[38.3 µM]	-1%	-5
NNC(=O)c1csc(-c2cccc(C(F)(F)F)c2)n1	.	11%	4.5µM*	-10%	.	.
CCOC(=O)C1CCN(C2CC(=O)N(c3cccc(Cl)c3)C2=O)CC1 (configuration not stated)	-6%	-5%[46.1 µM]	20µM*	15%[38.3 µM]	-4%	13
O=C(CCc1ccccc1)N1CCCN(C(=O)CCc2ccccc2)CC1	-6%	-11%	3%	2%	4%	.
O=C(NNC1CC(=O)N(c2cccc(Cl)c2)C1=O)c1cccs1 (configuration not stated)	-6%	11%	?	0%	-5%	.
O=C(CCCOc1ccc(Cl)cc1Cl)n1nnc2ccccc21	8.9µM*	1%[46.1 µM]	8%	-3%	-4%	-18
COc1ccc(CC(=O)Nc2ccc(C(=O)Nc3ccccc3C(=O)O)cc2)cc1OC	-16%	15%	28µM*	-17%	-2%	-8
O=C(/C=C\c1ccco1)Nc1nc(-c2ccc3ccccc3c2)cs1	.	2%[46.1 µM]	i	.	-18%	-3
Cc1ccc(-c2nnc(SCc3nc4ccccc4[nH]3)n2Cc2ccco2)cc1	-29%	-13%[46.1 µM]	16µM*	19%[38.3 µM]	-13%	4
CN(C)S(=O)(=O)c1cc(NC(=O)CN2CCN(c3ccc(O)cc3)CC2)ccc1Cl	.	3%	13µM*	7%	.	.
CCN(Cc1ccncc1)C(=O)CCc1nnc(CCc2ccccc2OC)o1	.	16%	3%	16%	.	.
O=C(CSCc1cccc(Cl)c1)NCc1ccc2c(c1)OCO2	13µM*	-5%[46.1 µM]	?	3%[38.3 µM]	-9%	-1
COCCCC/C(=N\OCCN)c1ccc(C(F)(F)F)cc1	-3%	?	-6%	10µM*!	-1%	.
